Test results: PubChem BioAssay (NCI)
The panel holds about 83,000 compounds, 20% with a hit somewhere; the sample as a whole holds those more often.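 For each line, cells grew in 96-well plates with the test compound present at a single concentration for 48 hours.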 Activity calls are given as the source filed them. Rule for the calls: active = growth percent below 10; inactive = the rest.

Test system: RXF 393 renal
Experiment: NCI-60 one-dose screen, 48 h (100 = growth as untreated, 0 = no growth, -100 = all killed)
Conditions: 10 µM unless noted

Row | Structure (SMILES) | growth
1 | O=C(CSc1nnc(-c2cc(-c3ccccc3)nc3ccccc23)o1)c1ccc(Br)cc1 | 108% (inactive)
2 | O=c1oc2c(cc1-c1ccc([N+](=O)[O-])cc1)C(O)Oc1ccccc1-2 (stereo unspecified) | 49.1% (inactive)
3 | CC(C)Sc1nc(Cl)c(C#N)c(-c2ccc(F)cc2)n1 | 116% (inactive)
4 | Cc1cc(C)cc(S(=O)(=O)n2ccc(-c3ccc4c(c3)CCC(C)(C)O4)n2)c1 | 77.3% (inactive)
5 | CCc1nn2c(-c3ccc(Cl)cc3C)c(-c3cc(OC)c(OC)c(OC)c3)nc2s1 | 85.2% (inactive)
6 | O=C(Nc1cccc(-n2cc(-c3ccncc3)c(-c3cc(O)cc(Cl)c3)n2)c1)Nc1ccc(Cl)c(Cl)c1 | -70.3% (active)
7 | COc1ccccc1-n1c(-c2ccc(O)cc2C)cn2c3c(=O)[nH]c(=O)n(C)c3nc12 | 72.4% (inactive)
8 | CCCCCN1C(=O)CCC1=O | 122% (inactive)
9 | O=C1NCCc2c1noc2-c1ccccc1 | 105% (inactive)
10 | CCOC(=O)c1cc2oc(/C=C/c3cc(=O)c4cc(Cl)ccc4o3)cc2[nH]1 | 58% (inactive)
11 | COc1cc(/C=C/C(=O)c2c(C)n([O-])c3ccccc3[n+]2=O)cc(OC)c1OC | 53.9% (inactive)
12 | O=C(c1ccccc1)C(CN1CCCCC1)c1ccccc1 (stereo unspecified) | 42.4% (inactive)
13 | c1ccc2c(-c3nc4ccccc4[nH]3)cccc2c1 | 31% (inactive)
14 | COc1cc(/C=C/c2cc(/C=C/c3ccc(O)c(OC)c3)n(C(=O)Cc3ccccc3)n2)ccc1O | -42.6% (active)
15 | O=C1NC(=O)/C(=C/c2ccc(Cl)cc2Cl)N1 | 120% (inactive)
16 | Nc1nc2c(c(=O)[nH]1)C1(C(=O)Nc3ccccc31)c1c(nc(N)[nH]c1=O)N2 | 96.6% (inactive)
17 | COc1ccc(NS(=O)(=O)N2CCCCC2)cc1 | 105% (inactive)
18 | COc1ccc(-c2cc(-c3cccnc3)nc3sc(C(=O)Nc4ccccc4)c(N)c23)cc1OC | 76% (inactive)
19 | C/C(=C\CCc1ccoc1)CC/C=C(\C)CCCNc1ccc(F)cc1 | 101% (inactive)
20 | Cc1cc2c(cc1C)[n+](Cc1ccc3ccccc3c1)cn2Cc1ccc2ccccc2c1 | -87% (active)
21 | CCN(CC)CCCCCCCNc1c2ccc(Cl)cc2nc2ccc(OC)cc12 | -70.8% (active)
22 | Cc1cc(C(=O)Nc2ccc3cc(CN4CCOCC4)ccc3n2)c(C)n1-c1ccccc1 | 96.3% (inactive)
23 | COc1cc(Cl)cc(-c2nn(-c3cccc(NC(=O)c4cc(C(F)(F)F)cc(C(F)(F)F)c4)c3)cc2-c2ccncc2)c1 | 67.7% (inactive)
24 | O=C(NCCNC(=O)Oc1cccc2ccccc12)Oc1cccc2ccccc12 | 104% (inactive)
25 | COC(=O)[C@H](Cc1cn(C)cn1)NC(=O)[C@H](C)NC(=O)Nc1cc(C(F)(F)F)cc(C(F)(F)F)c1 | -83.1% [100 µM] (active)
26 | O=C1CNc2cc(Cl)ccc2N1 | 101% (inactive)
